Reference: PubChem BioAssay (NCATS)
Records with an inconclusive call do not appear. More than one record can exist for a structure, and the calls need not agree. The source made the active and inactive calls. Calls follow the shape of the dose curve; as a rule, active = well fitted inhibition curve with a large enough effect; inconclusive = small, poorly fitted or top-dose-only effect; inactive = flat fitted curve, though single readings scatter.

assay: qHTS for Inhibitors of Plasmodium falciparum (DD2) proliferation (AID 504314); conditions: P. falciparum Dd2 in erythrocytes, SYBR Green growth, 72 h; series mostly up to 6.11 µM
How it was run: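 SYBR Green growth assay: 72 h compound exposure of infected red cells (2.5% hematocrit, 0.3% parasitemia), then lysis and overnight dye staining, fluorescence 485/535 nm. Values scaled between DMSO and 0.29 uM artemisinin controls.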
Potency is read from the fitted curve at half-maximal effect.

Potency, inactive:
C=CCC(C)(NCc1ccccc1)C(=O)OCC (stereo not given)
COC(=O)N[C@H](C[N+](=O)[O-])C(C)(C)C
COC(=O)c1ccc(CN2C(=O)[C@]3(O[C@H](C)CC4=CCCC43)c3c(Br)cccc32)cc1 (stereo not given in full)
CC(C)(C(O)c1ccc([N+](=O)[O-])cc1)[N+](=O)[O-] (stereo not given)
CCOC(=O)C1=C(CCl)NC(=O)N(C(C)=O)C1c1ccccc1 (stereo not given)
CC(Nc1oc(-c2ccccc2)nc1C(C)(C)C)c1ccccc1 (stereo not given)
COC(=O)C[C@H]1c2ccccc2[C@@H]2C(=C[C@@H](C)[C@H]3C(=O)N(O)C(=O)[C@H]32)N1C(=O)OC
C=C(C)C(=O)OC[C@H]1CN2[C@H](c3ccc(Br)cc3)[C@H](C)CC[C@H]2C(=O)O1
COC(=O)CC=C1c2ccc(OC)cc2[C@@H](OC)[C@@H]1C
COC1(C#C[C@@H]2C=C[C@H](OC(C)=O)[C@@H](COC(C)=O)O2)CCCCC1
COC(=O)N[C@H](C(C(=O)OC)=C(C)NCc1ccccc1)c1ccco1
CCC(=O)OC1(C)C(=O)C=C2C=C(c3ccsc3)OC=C2C1=O (stereo not given)
CC=CCCN1C=C(C(C)=O)C(c2ccccc2)NC1=O (stereo not given)
CCCCCCC#C[C@@H]1C=C[C@H](OC(=O)OCC)[C@@H](COC(=O)OCC)O1
C=CC[C@@]1(c2ccc(Br)cc2OC)Oc2ccccc2-c2nccnc21
CCN1C(=NCCCCO)N[C@@H](CCc2ccccc2)[C@H](C(=O)OC)[C@H]1C
CCN1C(=NCCCOC(C)C)N[C@@H](CCc2ccccc2)[C@H](C(=O)OC)[C@H]1C
CCN1C(=O)N(S(=O)(=O)C(F)(F)F)C(c2ccccc2)C(C(=O)OC)=C1C (stereo not given)
COC(=O)NC(c1ccccc1)C1(C(=O)OC)C(=O)Cc2ccccc21 (stereo not given)
COC(=O)CC=C[C@@H](C)[C@@H](COc1ccccc1Br)OC
CC=CC1=CC2=CC(=O)C(C)(OC(=O)c3c(C)cc(O)cc3O)C(=O)C2=CO1 (stereo not given)
CCOC(=O)CN1C(=O)NC(c2cccc(C(F)(F)F)c2)C(C(=O)OC)=C1C (stereo not given)
C#CCCCON=C1C[C@@H](O)[C@H](O)[C@H]2[C@@H]3C(=O)N(C[C@@H]4CCCO4)C(=O)[C@@H]3CC[C@@H]12
COC(=O)C(C(=O)OC)c1ccccc1[N+](=O)[O-]
C=CCOC(=O)N[C@H](C(C(=O)OC)=C(C)NCc1ccccc1)c1ccc(Br)cc1
O=C(C=Cc1cccc([N+](=O)[O-])c1)c1ccccc1
COC(=O)CC=C[C@@H](C)[C@H](NC(=O)OCC(Cl)(Cl)Cl)c1ccc2ccccc2c1
COC(=O)C1=C[C@@]2(c3ccc(OC)cc3[C@@H](OC)[C@@H]2C)[C@@H]2C=C[C@@H]1C2
COc1cc2c(cc1OC)[C@@H]1O[C@](c3ccsc3)(C2)OC2=C1C(=O)OC1(CCCCC1)C2
COc1cc2c(c(OC)c1)[C@H](C=Cc1ccccc1)[C@@H]([C@H](O)CO)OC2
CCOC(=O)CNC(=O)O[C@@H]1C(=O)c2cc(OC)ccc2O[C@H]1c1cccc(OC)c1
C(=Cc1nc(-c2ccccc2)oc1Nc1ccc2ccccc2c1)c1ccccc1
COC(=O)[C@@H]1[C@@H](c2ccccc2)NC(=O)N(Cc2ccccc2)[C@@H]1C
C[C@@H]1C=CCCO[C@]12C(=O)N(CC1CC1)c1ccccc12
COC(=O)CC(Oc1c(C)n(C)c2ccccc2c1=O)c1ccccc1 (stereo not given)
CCN1C(=O)NC(CCc2ccccc2)C(C(=O)OC)=C1C (stereo not given)
C=CCCCN1C(=O)NC(c2ccccc2)C(C(=O)OC)=C1C (stereo not given)
COC(=O)C(c1ccc(OC)c(OC)c1)C1c2ccccc2C=C(C)N1C(=O)OC (stereo not given)
COC(=O)c1c(C(=O)OC)c2c3cc(OC)c(OC)cc3ccn2c1C(=O)OC

Potency, 1.69 µM (active) and inactive:
COc1ccc(-c2nc(-c3ccccc3)c(NC(C)(C)C)o2)cc1

assay: qHTS for Inhibitors of Plasmodium falciparum (7G8) proliferation (AID 504316); also: nearly all actives have a fitted effect of over 65% in size; conditions: P. falciparum 7G8 in erythrocytes, SYBR Green DNA, 72 h; series mostly up to 6.7 µM
How it was run: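 Parasite growth measured as SYBR Green DNA fluorescence (ex 485, em 535 nm) after overnight lysis following 72 h culture at 37 °C, 0.3% parasitemia, 2.5% hematocrit. Values normalized against DMSO and 0.29 uM artemisinin controls, with plate-stack correction.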

Potency, inactive:
C=CCC(C)(NCc1ccccc1)C(=O)OCC (stereo not given)
COC(=O)N[C@H](C[N+](=O)[O-])C(C)(C)C
COC(=O)c1ccc(CN2C(=O)[C@]3(O[C@H](C)CC4=CCCC43)c3c(Br)cccc32)cc1 (stereo not given in full)
CC(C)(C(O)c1ccc([N+](=O)[O-])cc1)[N+](=O)[O-] (stereo not given)
CCOC(=O)C1=C(CCl)NC(=O)N(C(C)=O)C1c1ccccc1 (stereo not given)
CC(Nc1oc(-c2ccccc2)nc1C(C)(C)C)c1ccccc1 (stereo not given)
COC(=O)C[C@H]1c2ccccc2[C@@H]2C(=C[C@@H](C)[C@H]3C(=O)N(O)C(=O)[C@H]32)N1C(=O)OC
C=C(C)C(=O)OC[C@H]1CN2[C@H](c3ccc(Br)cc3)[C@H](C)CC[C@H]2C(=O)O1
COC(=O)CC=C1c2ccc(OC)cc2[C@@H](OC)[C@@H]1C
COC1(C#C[C@@H]2C=C[C@H](OC(C)=O)[C@@H](COC(C)=O)O2)CCCCC1
COC(=O)N[C@H](C(C(=O)OC)=C(C)NCc1ccccc1)c1ccco1
CCC(=O)OC1(C)C(=O)C=C2C=C(c3ccsc3)OC=C2C1=O (stereo not given)
CC=CCCN1C=C(C(C)=O)C(c2ccccc2)NC1=O (stereo not given)
CCCCCCC#C[C@@H]1C=C[C@H](OC(=O)OCC)[C@@H](COC(=O)OCC)O1
C=CC[C@@]1(c2ccc(Br)cc2OC)Oc2ccccc2-c2nccnc21
CCN1C(=NCCCCO)N[C@@H](CCc2ccccc2)[C@H](C(=O)OC)[C@H]1C
CCN1C(=NCCCOC(C)C)N[C@@H](CCc2ccccc2)[C@H](C(=O)OC)[C@H]1C
CCN1C(=O)N(S(=O)(=O)C(F)(F)F)C(c2ccccc2)C(C(=O)OC)=C1C (stereo not given)
COC(=O)NC(c1ccccc1)C1(C(=O)OC)C(=O)Cc2ccccc21 (stereo not given)
COC(=O)CC=C[C@@H](C)[C@@H](COc1ccccc1Br)OC
CC=CC1=CC2=CC(=O)C(C)(OC(=O)c3c(C)cc(O)cc3O)C(=O)C2=CO1 (stereo not given)
CCOC(=O)CN1C(=O)NC(c2cccc(C(F)(F)F)c2)C(C(=O)OC)=C1C (stereo not given)
C#CCCCON=C1C[C@@H](O)[C@H](O)[C@H]2[C@@H]3C(=O)N(C[C@@H]4CCCO4)C(=O)[C@@H]3CC[C@@H]12
COC(=O)C(C(=O)OC)c1ccccc1[N+](=O)[O-]
C=CCOC(=O)N[C@H](C(C(=O)OC)=C(C)NCc1ccccc1)c1ccc(Br)cc1
O=C(C=Cc1cccc([N+](=O)[O-])c1)c1ccccc1
COC(=O)CC=C[C@@H](C)[C@H](NC(=O)OCC(Cl)(Cl)Cl)c1ccc2ccccc2c1
COC(=O)C1=C[C@@]2(c3ccc(OC)cc3[C@@H](OC)[C@@H]2C)[C@@H]2C=C[C@@H]1C2
COc1cc2c(cc1OC)[C@@H]1O[C@](c3ccsc3)(C2)OC2=C1C(=O)OC1(CCCCC1)C2
COc1cc2c(c(OC)c1)[C@H](C=Cc1ccccc1)[C@@H]([C@H](O)CO)OC2
CCOC(=O)CNC(=O)O[C@@H]1C(=O)c2cc(OC)ccc2O[C@H]1c1cccc(OC)c1
C(=Cc1nc(-c2ccccc2)oc1Nc1ccc2ccccc2c1)c1ccccc1
COC(=O)[C@@H]1[C@@H](c2ccccc2)NC(=O)N(Cc2ccccc2)[C@@H]1C
C[C@@H]1C=CCCO[C@]12C(=O)N(CC1CC1)c1ccccc12
COC(=O)CC(Oc1c(C)n(C)c2ccccc2c1=O)c1ccccc1 (stereo not given)
CCN1C(=O)NC(CCc2ccccc2)C(C(=O)OC)=C1C (stereo not given)
C=CCCCN1C(=O)NC(c2ccccc2)C(C(=O)OC)=C1C (stereo not given)
COC(=O)C(c1ccc(OC)c(OC)c1)C1c2ccccc2C=C(C)N1C(=O)OC (stereo not given)
COC(=O)c1c(C(=O)OC)c2c3cc(OC)c(OC)cc3ccn2c1C(=O)OC

Potency, 1.51 µM (active) and inactive:
COc1ccc(-c2nc(-c3ccccc3)c(NC(C)(C)C)o2)cc1
